# A selection: hits, their analogues and other compounds. The true share with any hit is near 3.1%.
# PAFAH2 FP inh = inhibitors of human PAFAH2. Q99487. recombinant PAFAH2, FP-rhodamine activity probe, fluorescence polarization. inhibition, % at 3.39 µM. 340,000 compounds, 0.99% hits;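 active = inhibition above the mean over all tested compounds plus 3 SD, cut at about 30% in these data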;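 note: inhibitors block probe labeling of enzyme so polarization drops; 0% = enzyme with DMSO and 100% = wells lacking PAFAH2 protein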
# pPAFAH inh = inhibitors of human plasma PAF acetylhydrolase (pPAFAH); inhibition, % at 3.39 µM; Q13093; 330,000 compounds, 1.5% hits; recombinant pPAFAH, FP-rhodamine probe fluorescence polarization;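 active = inhibition above the mean inhibition across the screen plus 3 SD, cut at about 25% in these data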;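 note: inhibitors block binding of the rhodamine activity-based probe so polarization drops; 0% = enzyme with DMSO and 100% = wells lacking pPAFAH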
# eLon inh = inhibits E. coli Lon protease. P0A9M0. purified E. coli Lon protease, fluorescence polarization. AID 602123. inhibition, % at 7.94 µM. 360,000 compounds, 0.42% hits; in the data active = inhibition above about 13%, passing the limit was not always enough;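 note: 0% = enzyme with probe and DMSO and 100% = no enzyme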
# Rin1-Abl PPI inh = human Rin1-Abl interaction inhibition; P00519+Q13671; TR-FRET Rin1/Abl binding, biochemical; inhibition, % at 7.35 µM; 360,000 compounds, 0.4% hits; in the data active = inhibition above about 5%, passing the limit was not always enough
# PAFAH1B3 inh = blocks human PAF acetylhydrolase 1B catalytic subunit 3. recombinant PAFAH1B3, FP-rhodamine probe, fluorescence polarization. Q15102. AID 492972. inhibition, % at 3.39 µM. 340,000 compounds, 0.28% hits;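 active = inhibition above the screen-wide average of all tested compounds plus 3 SD, cut at about 25% in these data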;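 note: 0% = enzyme with DMSO only and 100% = wells lacking PAFAH1B3 protein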
# Target sequence (Q15102 whole entry, looked up): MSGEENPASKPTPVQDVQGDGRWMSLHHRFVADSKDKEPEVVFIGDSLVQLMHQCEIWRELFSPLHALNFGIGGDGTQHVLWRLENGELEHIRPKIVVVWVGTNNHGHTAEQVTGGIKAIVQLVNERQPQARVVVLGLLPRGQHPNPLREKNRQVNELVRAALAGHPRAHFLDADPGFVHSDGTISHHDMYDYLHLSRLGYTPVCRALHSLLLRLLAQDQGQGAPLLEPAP
# PAFAH1B2 FP inh = PAFAH1B2 (human) inhibition. 340,000 compounds, 1.2% hits. P68402. inhibition, % at 3.39 µM. recombinant PAFAH1B2, FP-rhodamine activity probe, fluorescence polarization;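 active = inhibition above the mean of all tested compounds plus 3 SD, cut at about 24% in these data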;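 note: 0% = enzyme with DMSO and 100% = wells lacking PAFAH1B2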
# Target sequence (P68402 whole entry, looked up): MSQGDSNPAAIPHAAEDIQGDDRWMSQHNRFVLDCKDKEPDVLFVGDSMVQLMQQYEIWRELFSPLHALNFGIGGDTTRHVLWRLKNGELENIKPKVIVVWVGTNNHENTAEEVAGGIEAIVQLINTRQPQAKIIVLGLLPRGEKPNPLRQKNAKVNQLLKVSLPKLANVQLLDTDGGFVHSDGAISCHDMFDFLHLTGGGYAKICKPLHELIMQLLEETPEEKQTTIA
# pPAFAH FP conf = pPAFAH (human) inhibition, confirmed; inhibition, % at 3.39 µM; AID 463230; recombinant pPAFAH, FP-Rh probe fluorescence polarization; 2,300 compounds, 72% hits; shares compounds with pPAFAH inh;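 active = mean inhibition of the triplicate above the hit cutoff set for the earlier primary screen, cut at about 25% in these data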;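 note: 0% = enzyme with DMSO and 100% = wells lacking pPAFAH enzyme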
# Numbers without * were called inactive; · = not tested or not shown.
SMILES,PAFAH2 FP inh,pPAFAH inh,eLon inh,Rin1-Abl PPI inh,PAFAH1B3 inh,PAFAH1B2 FP inh,pPAFAH FP conf
O=C(NC1CCCCC1)c1nn2c(C(F)(F)F)cc(-c3ccco3)nc2c1Br,4,0,-23,3,3,1,·
COc1ccccc1NC(=O)c1ccc(-c2nn(C)c(=O)c3ccccc23)cc1,-9,0,-6,1,6,3,·
Cc1cc(C)n(Cc2ccc(C(=O)N/N=C/c3ccc(-c4ccc([N+](=O)[O-])cc4)o3)o2)n1,38*,52*,-19,1,5,-2,47*
O=C1c2ccc(-c3ccc(F)cc3OCc3ccccc3)cc2S(=O)(=O)c2cccc(C(=O)N3CCN(c4ncc(Cl)cc4Cl)CC3)c21,2,37*,-11,0,4,-6,25*
COc1ccc([N+](=O)[O-])cc1NC(=O)CC(c1ccccc1)c1ccccc1,-8,6,-4,-1,-4,8,·
COc1cc(CCc2ccccc2)c(C(=O)O)c(O)c1C/C=C(/C)CCC=C(C)C,18,72*,-2,0,10,23,59*
O=C(c1ccoc1)N1CCC(CO)(CCc2ccccc2)CC1,7,5,2,4,-1,0,·
Nn1c(SCC(=O)NCC2CCCO2)nnc1-c1ccco1 (stereo unspecified),3,1,-9,5,-4,2,·
COc1cc(/C=N/NC(=O)C(Cc2c[nH]c3ccccc23)NC(=O)OCc2ccccc2)cc([N+](=O)[O-])c1O (stereo unspecified),26,46*,0,-6,14,43*,52*
CN(C)c1ccc(N2C(=NC(=O)CCC3CCCC3)SC3CS(=O)(=O)CC32)cc1 (stereo unspecified),3,3,-1,-2,9,5,·
COc1ccc(C2Nc3ccccc3C(=O)N2NS(C)(=O)=O)cc1 (stereo unspecified),3,3,-2,0,8,-2,·
Cc1ccc(C)c(NS(=O)(=O)c2ccc3[nH]c(=O)oc3c2)c1,4,42*,-10,0,3,3,12
C/C(=N\Nc1ccc(S(=O)(=O)N2CCCCC2)cn1)c1ccc(O)cc1,6,7,4,3,4,11,·
Cc1ccc(S(=O)(=O)N2[C@@H](c3ccc(C(C)(C)C)cc3)C(C(=O)O)=CC[C@H]2c2ccc(Cl)cc2)cc1,-2,37*,-2,-1,-6,90*,54*
Cc1nc2ccc(S(=O)(=O)CCC(=O)NCc3ccc(Cl)cc3)cc2s1,·,·,-1,0,·,·,·
O=[N+]([O-])c1ccc(/C=C2\CCC(C3=CCCC3)=C2N2CCOCC2)cc1,3,9,-13,-3,1,2,·
O=C(NC1CCCC1)c1ccc2nc(-c3ccco3)c(-c3ccco3)nc2c1,38*,68*,7,4,14,16,34*
CCCCCC(=O)Nc1cc(S(=O)(=O)N2CCCCC2)ccc1N1CCCCC1,0,·,0,3,4,2,·
O=C(CNC(=O)c1nc[nH]c1C(=O)NCc1ccccc1)OCc1ccccc1,4,35*,-4,1,14,8,24
CCC(=O)Nc1cc(OC)c(NC(=S)Nc2ccccc2CC)cc1OC,·,·,-45,-5,·,·,·
O=C1C(=Cc2ccc(Br)o2)C(=O)c2ccccc21,71*,50*,7,8.7*,18,9,66*
O=C(O)c1cc(O)c2c(c1)C(=O)c1cccc(O)c1C2=O,34*,36*,29,-1,13,14,15
CCc1ccc(NC(=O)Nc2cc(C(=O)NCC3CCCO3)ccc2N2CC3CC(C2)c2cccc(=O)n2C3)cc1 (stereo unspecified),18,87*,6,3,6,0,94*
COCCN1CCN(C(=O)c2ccc3c(c2)S(=O)(=O)c2ccccc2C3=O)CC1,·,-3,·,·,·,·,·
COc1cc(/C=N/NC(=O)C(Cc2c[nH]c3ccccc23)NC(=O)OCC(C)C)cc([N+](=O)[O-])c1O (stereo unspecified),9,37*,-1,-6,5,17,31*
Cc1ccccc1Oc1ccc(-c2nc(N)nc(N)n2)cc1,3,39*,4,-3,-1,1,22
O=C(Nc1ccc(Cl)c(Cl)c1)Nc1ccc(N2CCCC2)c(S(=O)(=O)Nc2ccccc2Cl)c1,-84,11,-1,-4,-7,4,·
CCOc1ccccc1CNC(=O)C(C)n1nc(C)c2c(C)n(-c3ccccc3)nc2c1=O (stereo unspecified),-1,58*,-8,6,3,1,0
O=C(O)c1cccc(-c2ccc(/C=N/Nc3ccc([N+](=O)[O-])cc3)o2)c1,5,42*,-303,-4,2,1,28*

# Bioassay records: PubChem, The Scripps Research Institute Molecular Screening Center
